This is part of a sample that, as a whole, favours compounds with a hit. Of some 83,000 tested, about 20% had one in any assay.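 Each cell line was grown in a 96-well plate and treated with one concentration of compound for 48 hours. Values below 10 were considered active.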 Values without a mark were called inactive. The source made the active and inactive calls.
System: HL-60(TB) leukemia
Experiment: NCI-60 one-dose screen, 48 h (100 = growth as untreated, 0 = no growth, -100 = all killed)
Conditions: 10 µM unless noted

Structure (SMILES) | growth
Cc1cc(C)c(O)c(C(=O)CC(Br)C(=O)O)c1 (stereo unspecified) | 79.8%
CCOC(=O)c1c[nH]n2c(=S)ncnc12 | 91.2%
Cc1ccc2c(c1)=C/C(=C\c1cc(-c3ccccc3)oc1O)C(=O)N=2 | 98%
Cc1ccc2nc(-c3ccc(-n4on4-c4ccc(/C=C/c5ccc(-n6on6-c6ccc(-c7nc8ccc(C)cc8s7)cc6)cc5S(=O)(=O)O)c(S(=O)(=O)O)c4)cc3)sc2c1 | 101%
Cc1ccc(S(=O)(=O)NCCNc2nccc(-c3c(-c4cccc(N)c4)nc4sccn34)n2)cc1 | 110%
O=S(=O)(NC1c2ccccc2Oc2ccccc21)c1cc(Cl)ccc1Cl | 86.7%
CCOC(=O)c1ccc(C(=N)N)cc1 | 103%
COc1ccc2c(c1)O/C(=C\c1ccc([N+](=O)[O-])o1)C2=O | -17.7% (active)
Cn1cc(-c2csc(-c3cn(C(=O)OC(C)(C)C)c4ccccc34)n2)c2ccnc(Cl)c21 | 67.5%
NS(=O)(=O)c1ccc(CCn2c(SCC(=O)N/N=C/c3cccnc3)nc3ccccc3c2=O)cc1 | 80.4%
Cc1ccc(-c2nc3nc(-c4ccccc4)nc(N4CCCN(S(C)(=O)=O)CC4)c3o2)cc1 | 99.6%
CC(=O)ON=C1C=CC(=C(C#N)c2ccccc2)C=C1 | -10.5% (active)
COc1ncc(-c2ccc3nccc(C#CCCCCC(=O)NO)c3c2)cc1NS(=O)(=O)c1ccc(F)cc1F | -33.3% (active)
N#Cc1cncc(-c2ccc3ncnc(Nc4cccc(Cl)c4)c3c2)c1 | 97.2%
CCOC(=O)c1cc(N)nc2ccccc12 | 104%
COc1ccc(C(=O)c2nc3ccccc3n2CC(=O)c2ccc(F)cc2)cc1 | 79.5%
CN(C)c1cnccn1 | 90.3%
O=C(CSc1ncc(-c2ccccc2)n1-c1ccccc1)Nc1ccc(-c2nc3ccccc3s2)cc1 | 100%
Cc1sc2ncnc(Sc3nc4ccccc4[nH]3)c2c1C | -54.7% (active)
CCCNNC(=O)/C=C/c1ccc(CNCCc2c(C)[nH]c3ccccc23)cc1 | 33.3% [2.5 µM]
COc1cc(-c2nc3sccn3c2-c2ccnc(NCCNS(=O)(=O)c3ccc(Cl)cc3)n2)ccc1F | 9.59% (active)
O=C(/C=C/c1ccccc1)C(Br)C(Br)c1ccccc1 (stereo unspecified) | -41.8% (active)
C=C(C)c1ccc(/C=N/NC(N)=S)cc1 | 147%
CCOC(=O)C1CCc2c(ccc3ccccc23)N1CCC#N (stereo unspecified) | 110%
CC[C@@H](C)OC(=O)c1nn(C(C)=O)c2ccccc12 | 120%
O=C(CSc1nc2ccccc2[nH]1)Nc1cccc(Cl)c1 | 102%

From PubChem BioAssay (NCI)
